These results are taken from publication PMC7862700, “An all-to-all approach to the identification of sequence-specific readers for epigenetic DNA modifications on cytosine”.

Assay in all cases: DAPPL (digital affinity profiling via proximity ligation, sequencing); 10 mM Tris-HCl pH 7.5, 50 mM NaCl, 1 mM DTT, 4% glycerol, room temperature, 30 min; GST-TFs on glutathione beads, 16-mer random dsDNA library, 0.1% formaldehyde crosslink after washing; high values mean tight binding
Common to all, as to conditions: protein: recombinant; tags: N-terminal GST; dsDNA, one strand shown

One experiment has as its target T1, ERF (Homo sapiens, UniProt P50548 1-548).
T1 sequence: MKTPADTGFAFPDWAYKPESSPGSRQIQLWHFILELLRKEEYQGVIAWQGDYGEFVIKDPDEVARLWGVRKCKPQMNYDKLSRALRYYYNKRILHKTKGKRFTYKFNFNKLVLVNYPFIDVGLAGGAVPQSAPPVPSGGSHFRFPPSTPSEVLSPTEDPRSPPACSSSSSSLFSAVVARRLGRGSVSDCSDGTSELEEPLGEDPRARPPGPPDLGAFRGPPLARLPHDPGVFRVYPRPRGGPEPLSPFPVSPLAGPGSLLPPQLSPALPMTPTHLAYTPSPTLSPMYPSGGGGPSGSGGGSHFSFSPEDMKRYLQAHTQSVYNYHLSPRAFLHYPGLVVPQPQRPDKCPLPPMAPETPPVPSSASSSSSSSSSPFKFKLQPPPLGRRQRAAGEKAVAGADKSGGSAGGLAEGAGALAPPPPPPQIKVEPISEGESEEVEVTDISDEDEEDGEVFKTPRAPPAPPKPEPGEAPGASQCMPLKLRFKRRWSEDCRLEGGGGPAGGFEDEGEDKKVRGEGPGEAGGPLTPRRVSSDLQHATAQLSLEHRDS
A digest of the protocol: (§1)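 Each value of binding signal is a hexamer's read frequency for a factor divided by the same hexamer's frequency in the tag-only sample. Barcoded, bead-captured GST fusions of human transcription factors made in yeast were pooled with that sample and incubated with 200 nmole of a random double-stranded 16-mer DNA library in Tris/NaCl/DTT/glycerol buffer at room temperature for 30 min. Washing, 0.1% formaldehyde crosslinking, proximity ligation, PCR and Illumina NextSeq500 sequencing followed.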

Another experiment concerns the target T2, ETV3L (Homo sapiens, UniProt Q6ZN32 1-361).
T2 sequence: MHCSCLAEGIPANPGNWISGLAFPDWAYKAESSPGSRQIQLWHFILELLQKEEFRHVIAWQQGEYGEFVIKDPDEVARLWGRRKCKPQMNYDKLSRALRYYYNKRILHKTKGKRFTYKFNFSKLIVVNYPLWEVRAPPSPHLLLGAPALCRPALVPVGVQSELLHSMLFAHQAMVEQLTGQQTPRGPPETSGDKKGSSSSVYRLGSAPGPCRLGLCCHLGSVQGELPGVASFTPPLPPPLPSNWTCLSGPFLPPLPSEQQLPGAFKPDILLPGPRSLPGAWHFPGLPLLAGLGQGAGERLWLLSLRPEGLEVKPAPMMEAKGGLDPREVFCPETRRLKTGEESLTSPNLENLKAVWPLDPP
A digest of the protocol: as §1

In a further experiment the target is T3, ETS2 (Homo sapiens, UniProt P15036 1-469).
T3 sequence: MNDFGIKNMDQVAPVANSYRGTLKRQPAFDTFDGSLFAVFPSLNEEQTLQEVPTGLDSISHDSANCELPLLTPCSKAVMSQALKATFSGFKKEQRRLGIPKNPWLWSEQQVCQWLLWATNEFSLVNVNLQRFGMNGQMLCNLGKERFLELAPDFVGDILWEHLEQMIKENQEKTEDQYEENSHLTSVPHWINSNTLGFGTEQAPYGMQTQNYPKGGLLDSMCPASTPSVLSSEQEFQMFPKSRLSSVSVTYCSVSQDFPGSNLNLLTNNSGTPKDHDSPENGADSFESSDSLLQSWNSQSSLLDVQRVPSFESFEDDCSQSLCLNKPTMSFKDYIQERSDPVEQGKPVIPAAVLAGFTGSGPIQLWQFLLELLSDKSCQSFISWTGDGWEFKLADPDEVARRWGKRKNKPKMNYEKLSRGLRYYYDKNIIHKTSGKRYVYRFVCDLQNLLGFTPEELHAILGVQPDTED
A digest of the protocol:
as §1

For another experiment, the target named is T4, SPDEF (Homo sapiens, UniProt O95238 1-335).
T4 sequence: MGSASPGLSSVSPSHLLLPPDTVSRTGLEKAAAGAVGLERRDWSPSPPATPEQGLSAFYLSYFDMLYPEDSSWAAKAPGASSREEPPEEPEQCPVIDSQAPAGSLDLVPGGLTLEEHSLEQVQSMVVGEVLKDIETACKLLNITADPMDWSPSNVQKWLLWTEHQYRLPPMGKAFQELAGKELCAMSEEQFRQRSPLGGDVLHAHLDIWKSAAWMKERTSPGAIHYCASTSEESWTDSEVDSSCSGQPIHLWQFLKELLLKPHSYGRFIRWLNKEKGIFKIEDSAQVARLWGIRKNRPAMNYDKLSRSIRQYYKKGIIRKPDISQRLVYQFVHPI
A digest of the protocol:
as §1

The target of another experiment is T5, ETV7 (Homo sapiens, UniProt Q9Y603 1-341).
T5 sequence: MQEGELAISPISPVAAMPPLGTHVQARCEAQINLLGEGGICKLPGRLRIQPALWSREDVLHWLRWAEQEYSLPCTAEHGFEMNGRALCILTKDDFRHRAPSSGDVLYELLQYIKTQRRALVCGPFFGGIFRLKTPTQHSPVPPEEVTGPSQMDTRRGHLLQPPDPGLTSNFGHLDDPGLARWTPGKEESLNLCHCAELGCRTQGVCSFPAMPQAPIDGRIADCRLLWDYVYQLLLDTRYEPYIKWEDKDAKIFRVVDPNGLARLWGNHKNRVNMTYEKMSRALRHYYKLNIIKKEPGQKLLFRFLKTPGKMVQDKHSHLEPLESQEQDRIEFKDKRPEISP
A digest of the protocol:
as §1

The target in the next experiment is T6, ELF5 (Homo sapiens, UniProt Q9UKW6-2 1-255).
T6 sequence: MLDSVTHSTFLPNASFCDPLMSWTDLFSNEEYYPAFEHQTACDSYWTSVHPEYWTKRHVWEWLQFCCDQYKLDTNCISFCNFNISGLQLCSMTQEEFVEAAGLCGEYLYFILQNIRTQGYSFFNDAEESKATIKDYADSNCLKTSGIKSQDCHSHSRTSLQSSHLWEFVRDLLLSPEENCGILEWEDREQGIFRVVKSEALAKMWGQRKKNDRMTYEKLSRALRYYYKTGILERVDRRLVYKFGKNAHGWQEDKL
A digest of the protocol: as §1

In a further experiment the target is T7, ETV3 (Homo sapiens, UniProt P41162-2 1-143).
T7 sequence: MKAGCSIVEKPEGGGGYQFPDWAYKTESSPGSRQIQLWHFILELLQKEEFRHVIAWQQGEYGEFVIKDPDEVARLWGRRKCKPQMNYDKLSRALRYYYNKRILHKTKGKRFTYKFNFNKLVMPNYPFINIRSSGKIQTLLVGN
A digest of the protocol: as §1

For the next experiment, the target named is ETV6 (Homo sapiens, UniProt P41212 1-452). Put shortly: as §1
Chain of ETV6 (P41212 whole entry): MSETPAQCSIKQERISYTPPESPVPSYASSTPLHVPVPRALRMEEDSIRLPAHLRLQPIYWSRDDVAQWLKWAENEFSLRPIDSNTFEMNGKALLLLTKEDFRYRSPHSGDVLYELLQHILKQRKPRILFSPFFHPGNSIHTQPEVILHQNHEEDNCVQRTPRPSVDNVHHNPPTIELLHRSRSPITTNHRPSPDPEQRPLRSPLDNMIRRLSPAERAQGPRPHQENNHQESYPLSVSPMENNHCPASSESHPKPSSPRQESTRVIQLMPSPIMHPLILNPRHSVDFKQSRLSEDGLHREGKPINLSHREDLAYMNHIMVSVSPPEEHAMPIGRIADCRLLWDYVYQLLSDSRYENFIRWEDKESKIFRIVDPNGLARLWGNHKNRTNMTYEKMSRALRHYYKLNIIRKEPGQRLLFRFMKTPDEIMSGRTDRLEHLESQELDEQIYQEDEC

Take GATGCC: the binding signal in the experiment with ERF was 1.36 fold enrichment (6-mer frequency, TF over GST control); with ETV3L it was 1.39 fold enrichment (6-mer frequency, TF over GST control); in the experiment with ETS2, 1.33 fold enrichment (6-mer frequency, TF over GST control); with SPDEF it was 1.52 fold enrichment (6-mer frequency, TF over GST control); with ETV7, 1.27 fold enrichment (6-mer frequency, TF over GST control); with ELF5, 1.35 fold enrichment (6-mer frequency, TF over GST control). Besides, the binding signal was 1.39 fold enrichment (6-mer frequency, TF over GST control) in the experiment with ETV3 and 1.32 fold enrichment (6-mer frequency, TF over GST control) with ETV6.

For TTGAGC, the binding signal was 1.04 fold enrichment (6-mer frequency, TF over GST control) with ERF; 1.06 fold enrichment (6-mer frequency, TF over GST control) in the experiment with ETV3L; 1.03 fold enrichment (6-mer frequency, TF over GST control) in the experiment with ETS2; 1.02 fold enrichment (6-mer frequency, TF over GST control) with SPDEF; 1.1 fold enrichment (6-mer frequency, TF over GST control) with ETV7; 1 fold enrichment (6-mer frequency, TF over GST control) with ELF5. The binding signal with ETV3 is 1 fold enrichment (6-mer frequency, TF over GST control); with ETV6, 1.08 fold enrichment (6-mer frequency, TF over GST control).

GCCCTC: the binding signal with ERF is 1.26 fold enrichment (6-mer frequency, TF over GST control); with ETV3L it was 1.09 fold enrichment (6-mer frequency, TF over GST control); in the experiment with ETS2 it was 1.24 fold enrichment (6-mer frequency, TF over GST control); with SPDEF it was 1.08 fold enrichment (6-mer frequency, TF over GST control); in the experiment with ETV7, 1.22 fold enrichment (6-mer frequency, TF over GST control); in the experiment with ELF5, 1.1 fold enrichment (6-mer frequency, TF over GST control). In addition, the binding signal is 1.17 fold enrichment (6-mer frequency, TF over GST control) in the experiment with ETV3 and 1.05 fold enrichment (6-mer frequency, TF over GST control) with ETV6.

Consider GAAAAG, for which the binding signal with ERF is 1 fold enrichment (6-mer frequency, TF over GST control); with ETV3L, 1.09 fold enrichment (6-mer frequency, TF over GST control); with ETS2 it was 1.05 fold enrichment (6-mer frequency, TF over GST control); with SPDEF, 1.01 fold enrichment (6-mer frequency, TF over GST control); with ETV7 it was 1.13 fold enrichment (6-mer frequency, TF over GST control); with ELF5 it was 1.12 fold enrichment (6-mer frequency, TF over GST control). Also, in the experiment with ETV6, the binding signal was 1.18 fold enrichment (6-mer frequency, TF over GST control).

As for TAATGA, the binding signal in the experiment with ERF was 1.26 fold enrichment (6-mer frequency, TF over GST control); with ETV3L it was 1.24 fold enrichment (6-mer frequency, TF over GST control); in the experiment with ETS2, 1.2 fold enrichment (6-mer frequency, TF over GST control); with SPDEF, 1.11 fold enrichment (6-mer frequency, TF over GST control); with ETV7, 1.18 fold enrichment (6-mer frequency, TF over GST control); in the experiment with ELF5, 1.12 fold enrichment (6-mer frequency, TF over GST control). Further, the binding signal with ETV3 was 1.1 fold enrichment (6-mer frequency, TF over GST control); with ETV6, 1.21 fold enrichment (6-mer frequency, TF over GST control).

On to CTATCC, for which the binding signal in the experiment with ERF was 1.38 fold enrichment (6-mer frequency, TF over GST control); with ETV3L, 1.4 fold enrichment (6-mer frequency, TF over GST control); with ETS2, 1.35 fold enrichment (6-mer frequency, TF over GST control); with SPDEF, 1.63 fold enrichment (6-mer frequency, TF over GST control); with ETV7 it was 1.46 fold enrichment (6-mer frequency, TF over GST control); with ELF5 it was 1.45 fold enrichment (6-mer frequency, TF over GST control). The binding signal with ETV3 is 1.27 fold enrichment (6-mer frequency, TF over GST control); with ETV6, 1.32 fold enrichment (6-mer frequency, TF over GST control).

On to CAAGAA, for which the binding signal in the experiment with ERF is 1.12 fold enrichment (6-mer frequency, TF over GST control); with ETV3L, 1.09 fold enrichment (6-mer frequency, TF over GST control); with ETS2, 1.07 fold enrichment (6-mer frequency, TF over GST control); with SPDEF it was 1.06 fold enrichment (6-mer frequency, TF over GST control); with ETV7, 1.14 fold enrichment (6-mer frequency, TF over GST control); with ELF5, 1.08 fold enrichment (6-mer frequency, TF over GST control). Besides, the binding signal in the experiment with ETV6 was 1.04 fold enrichment (6-mer frequency, TF over GST control).
